# Assay results: PubChem BioAssay (NCI)
# Values joined by “and” are separate entries in the source; they are usually repeats but may differ in a detail not shown here. Equal entries are not always repeated. About 79,000 compounds went through this panel and 15% of them were active in at least one assay; those are over-represented in the sample as a whole. Some structures have more than one record in an assay (separate samples or runs), and their calls can disagree. Active and inactive are the calls of the source. No stated cut-off is given here; in the data, active means growth inhibition above about 70%; inactive means the rest.
# Legend:
# [1] = NCI Yeast Anticancer Drug Screen. Data for the rad50 strain (AID 155);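 further: 0% = growth of vehicle-only cultures of the same strain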; conditions: S. cerevisiae rad50 strain growth inhibition, stronger effect = higher value
# Outline: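 DNA repair mutant yeast, compound exposure, growth read-out; inhibition is taken relative to vehicle.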
# [2] = NCI Yeast Anticancer Drug Screen. Data for the mec2-1 strain (AID 157); conditions: S. cerevisiae mec2-1 strain, stronger effect = higher value
# Outline: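 Test agents were screened against the mec2-1 yeast strain, with defined DNA repair or cell cycle alteration. Growth was scored as inhibition against vehicle-only controls.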
# [3] = NCI Yeast Anticancer Drug Screen. Data for the sgs1 mgt1 strain (AID 161);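 further: 0% = growth of cultures given vehicle only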; conditions: S. cerevisiae sgs1 mgt1 strain, stronger effect = higher value
# Outline: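 Test agents were incubated with a DNA-repair-mutant yeast strain. Growth was then read and compared against vehicle-treated controls.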
# [4] = NCI Yeast Anticancer Drug Screen. Data for the cln2 rad14 strain (AID 165);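 further: 0% = growth equal to vehicle treated cultures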; conditions: S. cerevisiae cln2 rad14 strain, stronger effect = higher value
# Outline: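 Growth of compound-exposed yeast (cln2 rad14 genotype) measured and expressed as inhibition relative to vehicle.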
# [5] = NCI Yeast Anticancer Drug Screen. Data for the bub3 strain (AID 167); conditions: S. cerevisiae bub3 mutant strain, stronger effect = higher value
# Outline: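 In this screen, a yeast mutant lacking normal mitotic checkpoint function is challenged with compound. Relative growth versus vehicle gives the inhibition value.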
# [6] = NCI Yeast Anticancer Drug Screen. Data for the mlh1 rad18 strain (AID 175); conditions: S. cerevisiae mlh1 rad18 strain growth inhibition, stronger effect = higher value
# Outline: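 In this whole-cell yeast screen, a strain with altered DNA damage repair is challenged with compound, and its growth is measured against matched vehicle-treated controls.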
# [7] = at 5.0 µM (retest, dose inferred, filed as 0.5)
# [8] = at 50.0 µM (retest, dose inferred, filed as 5.0)
Structure (SMILES),"growth inhibition [1, 7]","growth inhibition [1, 8]",growth inhibition ([1]; at 50.0 µM),"growth inhibition [2, 7]","growth inhibition [2, 8]",growth inhibition ([2]; at 50.0 µM),"growth inhibition [3, 7]","growth inhibition [3, 8]",growth inhibition ([3]; at 50.0 µM),"growth inhibition [4, 7]","growth inhibition [4, 8]",growth inhibition ([4]; at 50.0 µM),"growth inhibition [5, 7]","growth inhibition [5, 8]",growth inhibition ([5]; at 50.0 µM),"growth inhibition [6, 7]","growth inhibition [6, 8]",growth inhibition ([6]; at 50.0 µM)
Nc1cc2c(cc1[N+](=O)[O-])[nH]c1c(-c3ccccc3)nccc12,9% (inactive),97% (active),99.2% (active),-5% (inactive),99% (active),96.4% (active),10% (inactive),99% (active),99.3% (active),1% (inactive),89% (active),99.1% (active),28% (inactive),98% (active),99.2% (active),2% (inactive),98% (active),98.9% (active)
Nc1ncnc2c1ncn2CCCl,2% (inactive),-4% (inactive),8.2% (inactive),-2% (inactive),5% (inactive),-1.35% (inactive),2% (inactive),10% (inactive),14.3% (inactive),-7% (inactive),5% (inactive),-6.85% (inactive),-2% (inactive),6% (inactive),32.4% (inactive),-2% (inactive),-4% (inactive),50.2% (inactive)
O=C1C(=Cc2ccc(O)cc2)N=C(c2ccccc2)N1n1c(-c2ccccc2)nc2ccccc2c1=O,2% (inactive),39% (inactive),71% (active),-2% (inactive),23% (inactive),38.9% (inactive),9% (inactive),29% (inactive),73.2% (active),18% (inactive),40% (inactive),44.9% (inactive),12% (inactive),57% (inactive),89.4% (active),12% (inactive),64% (inactive),91.8% (active)
O=C(NO)c1cccnc1,2% (inactive),3% (inactive),66.3% (inactive),2% (inactive),-1% (inactive),16.1% (inactive),-4% (inactive),-3% (inactive),29.1% (inactive),1% (inactive),0% (inactive),14.8% (inactive),4% (inactive),-2% (inactive),11.8% (inactive),3% (inactive),5% (inactive),16.4% (inactive)
COc1cc(/C=C/C(=O)NCCCCN=[N+]=[N-])ccc1OCc1ccccc1,-1% (inactive),-13% (inactive),89.8% (active),1% (inactive),-11% (inactive),82.2% (active),-7% (inactive),1% (inactive),27.4% (inactive),-9% (inactive),-13% (inactive),-3.15% (inactive),-6% (inactive),-8% (inactive),10.1% (inactive),-3% (inactive),-11% (inactive),39.9% (inactive)
C[C@@H](O)[C@H]1CC[C@H]2[C@@H]3CCC4=C/C(=N/O)CC[C@]4(C)[C@H]3CC[C@]12C,36% (inactive),51% (inactive),7.4% (inactive),15% (inactive),20% (inactive),22.2% (inactive),44% (inactive),-34% (inactive),36.1% (inactive),16% (inactive),78% (active),-0.05% (inactive),-2% (inactive),61% (inactive),80.8% (active),54% (inactive),68% (inactive),36.1% (inactive)
COc1cccc2c1C(=O)c1c(O)c3c(c(O)c1C2=O)C[C@@](O)(C(=O)CO)C[C@@H]3OC1CC(N)C(O)C(C)O1 (some centres not stated),91% (active) and 50% (inactive) and -5% (inactive),99% (active) and 94% (active) and 0% (inactive),92.2% (active) and 94.8% (active) and 20.2% (inactive),41% (inactive) and 20% (inactive) and -6% (inactive),99% (active) and 82% (active) and -16% (inactive),93.7% (active) and 52.2% (inactive) and -26% (inactive),53% (inactive) and 15% (inactive) and 4% (inactive),99% (active) and 88% (active) and -2% (inactive),94.6% (active) and 88% (active) and 5% (inactive),25% (inactive) and 5% (inactive) and -23% (inactive),98% (active) and 49% (inactive) and 1% (inactive),90.5% (active) and 11.1% (inactive) and 91.5% (active),57% (inactive) and 2% (inactive) and 22% (inactive),98% (active) and 72% (active) and 17% (inactive),93.7% (active) and 88.8% (active) and -40.1% (inactive),69% (inactive) and 44% (inactive) and -8% (inactive),98% (active) and 84% (active) and -10% (inactive),92.8% (active) and 89.8% (active) and 46.3% (inactive)
O=C(O)c1ccc(C(c2ccccc2)c2ccccc2)cc1,-19% (inactive),100% (active),97% (active),10% (inactive),100% (active),97.2% (active),11% (inactive),99% (active),98% (active),-11% (inactive),99% (active),96.3% (active),-1% (inactive),99% (active),98.3% (active),8% (inactive),99% (active),98% (active)
CCn1c2ccccc2c2ccc(N=Cc3ccc(N(C)C)cc3)cc21,1% (inactive),78% (active),61.6% (inactive),-1% (inactive),17% (inactive),41.5% (inactive),2% (inactive),40% (inactive),61% (inactive),0% (inactive),45% (inactive),27.4% (inactive),-3% (inactive),25% (inactive),70.7% (active),5% (inactive),37% (inactive),47.5% (inactive)
Cc1cc(O)c(C(C)C)cc1Cl,5% (inactive),79% (active),53.1% (inactive) and 98.7% (active),4% (inactive),90% (active),41% (inactive) and 98.6% (active),-6% (inactive),38% (inactive),45.5% (inactive) and 99.2% (active),-4% (inactive),48% (inactive),4.75% (inactive) and 79.6% (active),-4% (inactive),98% (active),13.2% (inactive) and 97.5% (active),7% (inactive),84% (active),26.8% (inactive) and 98.8% (active)
CCOC(=O)Nc1c(C)cc(C)c(Br)c1C,-3% (inactive),-3% (inactive),97.2% (active),-12% (inactive),6% (inactive),98.7% (active),1% (inactive),12% (inactive),94.9% (active),0% (inactive),-20% (inactive),98.9% (active),-5% (inactive),-8% (inactive),98.6% (active),9% (inactive),22% (inactive),99.2% (active)
CC1(C)CC(=O)C2=C(C1)OC1=C(CC(C)(C)CC1=O)C2c1ccccc1Cl (configuration not stated),19% (inactive),16% (inactive),-5.65% (inactive),12% (inactive),13% (inactive),-7.45% (inactive),8% (inactive),10% (inactive),-1.9% (inactive),37% (inactive),33% (inactive),5.45% (inactive),-11% (inactive),-10% (inactive),13.2% (inactive),17% (inactive),17% (inactive),-15.2% (inactive)
CCCCCCCCCCCCCCCCCC(=O)OC(Cc1ccccc1)C(=O)O (configuration not stated),1% (inactive),-2% (inactive),33.9% (inactive),1% (inactive),2% (inactive),18% (inactive),1% (inactive),-15% (inactive),15.7% (inactive),2% (inactive),-9% (inactive),26.2% (inactive),1% (inactive),2% (inactive),35.7% (inactive),0% (inactive),-1% (inactive),32.9% (inactive)
CCCCCCC(C)CC(CCCCCC)NCCOC(=O)c1ccc([N+](=O)[O-])cc1 (configuration not stated),34% (inactive) and 18% (inactive),98% (active) and 97% (active),98.8% (active) and 99.2% (active),40% (inactive) and 22% (inactive),99% (active),99.3% (active) and 99.5% (active),80% (active) and 42% (inactive),99% (active),99.2% (active) and 99.5% (active),14% (inactive) and 2% (inactive),98% (active),98.5% (active) and 99.1% (active),19% (inactive) and 6% (inactive),99% (active) and 98% (active),98.7% (active) and 99.3% (active),72% (active) and 68% (inactive),99% (active) and 98% (active),99% (active) and 99.5% (active)
